Bioassay records from PubChem BioAssay.
A selection: hits, their analogues and other compounds. The true share with any hit is near 2.7%.
LDHA block – LDHA (human) enzyme inhibition | P00338 | purified LDHA, NADH/diaphorase-resazurin fluorescence; active compounds read low | activity change, % (values are at about 110 or 230 µM) | 480,000 compounds, 0.15% hits | AID 1347041; in the data active means activity change below about -30%; inconclusive means mostly about -25% to -30%;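 further: plate controls were DMSO wells for no effect and wells without enzyme for full effect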
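LDH5 2 nM; NADH 0.06 mM, pyruvate 0.2 mM; 200 mM Tris pH 7.4, EDTA, Tween-20; 5 min RT. Detection: diaphorase 0.133 mg/mL + resazurin 37 µM, fluorescence ex540/em590 at 0 and 20 min; normalized to enzyme-free and DMSO wells.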
Nrf2 block – Nrf2 pathway inhibition; A549 ARE-Fluc reporter, luciferase luminescence, 18-24 h; Potency, µM (doses to about 46 µM), inactives show at the highest dose activity change, negative = inhibition, most hits filed as inhibitors; 360,000 compounds, 2.1% hits; AID 504444; further: potency means the concentration at half of the fitted maximal effect; on the % scale 0 is the no-effect control and ±100 the full control effect; nearly all actives have a fitted effect of over 60% in size
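Two sequential reads on A549 ARE_Fluc cells exposed to compound for 18-24 h: a CellTiter-Fluor fluorescence read for viability, then a luciferase luminescence read for Nrf2/ARE activity.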
IDH1 R132H inh – blocks human mutant IDH1 R132H enzyme | O75874 | IDH1-R132H enzyme, NADPH consumption, diaphorase/resazurin fluorescence | Potency, µM (top dose mostly 76.6 µM), for inactives: at the top dose activity change, negative = inhibition, actives largely listed as inhibitors | 390,000 compounds, 0.093% hits | AID 602179; further: potency means the concentration at half of the fitted maximal effect; on the % scale 0 is the no-effect control and ±100 the full control effect; nearly all actives have a fitted effect of over 65% in size
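IDH1-R132H (0.5 ug/mL) preincubated 30 min with compound, then NADPH (0.016 mM) and alpha-KG (2 mM) added; 80 min at RT, pH 7.5. Remaining NADPH coupled via diaphorase/resazurin to fluorescence (540/590 nm); concentration-response curves normalized to no-enzyme control.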
ALOX12 inh – inhibitors of human 12S-lipoxygenase ALOX12; P18054; purified 12hLO, xylenol orange hydroperoxide absorbance; Potency, µM (titrated, usually from 108 µM), without a hit: top-dose activity change, negative = inhibition, actives largely listed as inhibitors; 580,000 compounds, 1.1% hits; AID 1671190; further: potency means the concentration at half of the fitted maximal effect; on the % scale 0 is the no-effect control and ±100 the full control effect
Target sequence (P18054 whole entry, looked up): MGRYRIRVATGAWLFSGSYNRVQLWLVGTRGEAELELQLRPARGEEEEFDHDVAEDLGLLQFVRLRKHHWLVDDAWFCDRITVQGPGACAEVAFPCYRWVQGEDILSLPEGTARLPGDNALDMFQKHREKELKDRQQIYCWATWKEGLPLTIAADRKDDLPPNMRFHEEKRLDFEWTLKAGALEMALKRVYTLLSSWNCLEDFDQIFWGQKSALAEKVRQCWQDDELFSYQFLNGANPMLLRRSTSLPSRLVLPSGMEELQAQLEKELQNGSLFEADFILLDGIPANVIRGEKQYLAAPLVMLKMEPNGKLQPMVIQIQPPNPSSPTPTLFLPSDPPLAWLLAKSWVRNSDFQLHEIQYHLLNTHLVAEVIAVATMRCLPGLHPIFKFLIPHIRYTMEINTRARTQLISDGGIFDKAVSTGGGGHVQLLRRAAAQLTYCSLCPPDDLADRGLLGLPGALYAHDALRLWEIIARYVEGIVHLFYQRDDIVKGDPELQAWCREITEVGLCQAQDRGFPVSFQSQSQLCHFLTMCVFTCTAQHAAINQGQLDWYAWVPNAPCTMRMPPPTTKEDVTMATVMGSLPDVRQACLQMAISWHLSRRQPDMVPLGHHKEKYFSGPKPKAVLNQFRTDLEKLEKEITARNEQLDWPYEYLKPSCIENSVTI
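Purified human 12hLO at 150 nM in 25 mM Hepes, 0.01% Triton X-100, pH 7.0, preincubated 15 min at room temperature with compound. Reaction started with 40 uM arachidonic acid, 30 min at room temperature. Hydroperoxide measured by Fe-xylenol orange, 573/405 nm absorbance ratio.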
Nrf2 activator – activators of Nrf2 (ARE) signaling. AREc32 ARE-luciferase reporter (MCF7-derived line), luminescence, 24 h. Potency, µM (titrated, usually from 46.1 µM), inactives show top-dose activation, hits mostly activators. 410,000 compounds, 0.31% hits. AID 624171; further: potency means the concentration at half of the fitted maximal effect; % of control where 0% means no effect; nearly all actives have a fitted effect of over 65% in size
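Luminescent ARE reporter assay in AREc32_Fluc cells: overnight plating at 37 deg C, 24 hr compound incubation, Steady-Glo added, 30 min RT before reading.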
A549 tox – kills or reduces viability of A549 cells in Nrf2 counter-screen; A549 ARE-Fluc cells, CellTiter-Fluor viability, 18-24 h; Potency, µM (titrated, usually from 46 µM), for the others: at the top dose activity change, negative = cytotoxicity, usual class: inhibitors; 390,000 compounds, 0.16% hits; further: potency means the concentration at half of the fitted maximal effect; on the % scale 0 is the no-effect control and ±100 the full control effect
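A549 ARE_Fluc cells in 5% FBS OPTI-MEM were exposed to compounds in concentration-response for 18-24 h at 37 deg C. Viability was read by CellTiter-Fluor fluorescence (Ex 405/Em 525) after 30 min, before the luciferase read.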
Active calls of the source: *; ? = inconclusive; . = not tested or not shown; ! = a repeat was not active; [ ] = dose if it differs, or a comment. Unless noted, the call rests on the fitted dose curve; in most records, active means well fitted curve in the direction sought with a large enough effect; inconclusive means small, poorly fitted or top-dose-only effect, or another doubt; inactive means no such curve, though single readings can be large; an effect the other way counts as inactive or inconclusive.

SMILES	LDHA block	Nrf2 block	IDH1 R132H inh	ALOX12 inh	Nrf2 activator	A549 tox
COc1ccc2c(-c3ccccc3)cc(N3CCOCC3)nc2c1	?	?	2%	1.8µM*	4%	-1%
CCC(C)NC(=O)Cc1c(C)[nH]c2ccc(F)cc12 (stereo not drawn)	0	.	.	2%	.	.
Cc1cccc(-c2noc(CCC(=O)NCc3ccco3)n2)c1	4	.	0%	-14%	6%	2%
Nc1c(Cl)ncnc1NCCc1ccc(O)cc1	-4	5.8µM*	-13%	4%	0%	-19%
COc1cc(-c2csc(N3CCOCC3)n2)cc(OC)c1OC	-1	-12%	9%	53%	3%	-4%
CO/N=C/c1ccc(OCc2ccc(C(=O)OC)cc2)cc1	2	.	.	?	.	.
COc1cc2c(-c3ccccc3O)nc3c(c(C)nn3-c3ccccc3)c2cc1OC	1	?	30%	?	4%	-6%
O=C(Cc1ccc([N+](=O)[O-])cc1)N/N=C/c1ccc([N+](=O)[O-])o1	1	21µM*	-10%	?	6%	-22%
CCN(c1ccc(-c2csc(NC)n2)cc1)S(C)(=O)=O	3	.	.	?	.	.
Cc1ccc(C)c(NC(=O)Cn2c(-c3nonc3N)nc3ccccc32)c1	-33*!	2%	-9%	23%	1%	3%
O=S(=O)(Nc1nc2ccccc2nc1NC1CC1)c1ccccc1	4	.	.	-14%	.	.
CN1CC=C2C(C#N)=C(N)C(C#N)(C#N)C(CCc3ccccc3)C2C1 (stereo not drawn)	21	-5%	41µM*	.	4%	1%
OCCNc1nc(N2CCOCC2)nc2ccccc12	1	.	.	14%	.	.
CCOc1cc(/C=C2\C(=O)ON=C2c2ccccc2)cc(Br)c1O	-1	?	-15%	22µM*	3%	?
O=C1/C(=C/c2cccs2)SC(=S)N1c1ccccc1	0	10µM*	0%	?	2%	?
O=C(c1ccnc(-c2ccccc2-c2ccccc2)c1)N1CCCC1	.	.	.	52%	.	.
N#Cc1ccc(-c2csc(C3CC3)n2)cc1	0	.	.	?	.	.
COCC(=O)Nc1sc2c(c1C(=O)OC)CCCC2	-1	3%	5%	?	4%	-3%
Cn1c(/C=C/c2ccc([N+](=O)[O-])o2)nc2ccccc2c1=O	2	21µM*	6%	.	?	?
COCCn1c(=O)c2sccc2n(CC(=O)NC2CCCCC2)c1=O	0	.	.	-6%	.	.
COc1cccc2c1OC[C@@H](CO)[C@H]2N(C)C(=O)Nc1ccc(Cl)cc1Cl	0	18µM*	4%	-17%	1%	-6%
COc1cc(C(=O)NNC(=S)NC(=O)c2ccccc2C)cc(OC)c1OC	2	?	1%	-20%	0%	-8%
CCN1CCN(CCNC(=O)CC2CCN(C(=O)c3cc(OC)c(OC)c(OC)c3)CC2)CC1	3	.	.	-1%	.	.
COc1cccc(NC(=O)Nc2cc(Cl)ccc2C)c1	-2	18µM*	13%	-7%	2%	-3%
COc1cc(/C=C/C(=O)Nc2cccc(S(=O)(=O)N3CCOCC3)c2)ccc1OCC#N	-4	15µM*	16%	-4%	0%	-9%
SMILES	LDHA block	Nrf2 block	IDH1 R132H inh	ALOX12 inh	Nrf2 activator	A549 tox
CCc1ccc(CCC(=O)NNc2cccc(Cl)c2)cc1	9	.	.	16µM*	.	.
C=CCNC(=O)C(NC(=O)c1cccc(OC)c1)C1CCN(C(=O)c2cccc(C)c2)CC1 (stereo not drawn)	.	.	.	11%	.	.
OC(CNCCc1ccc(C(F)(F)F)cc1)COC(c1ccccc1)c1ccccc1 (stereo not drawn)	-2	-21%	7%	14µM*	-2%	1%
O=C(CSc1nc2nc(-c3cccs3)cc(C(F)(F)F)c2c(=O)[nH]1)Nc1c(F)c(F)c(F)c(F)c1F	-10	?	-15%	-6%	0%	-13%
O=C1S/C(=C\C=C\c2ccco2)C(=O)N1c1ccccc1	16	1%	-2%	28µM*	8.9µM*	-11%
COc1cc(CC2C(=O)Nc3ccccc32)cc(C)c1O (stereo not drawn)	28	8%	-5%	-8%	14%	14%
COc1ccc(CCC(=O)Nc2cccc(S(=O)(=O)N3CCCCCC3)c2)cc1OC	-17	?	-9%	3%	1%	?
O=C(NC(=S)Nc1ccccc1Br)c1ccco1	-2	?	0%	?	14µM*	8%
CCOc1cc(C(c2c(C)[nH]c3ccccc23)c2c(C)[nH]c3ccccc23)ccc1O	18	.	.	7.9µM*	.	.
CCCCN(CCCC)S(=O)(=O)c1ccc(NS(=O)(=O)c2ccc(NC(C)=O)cc2)cc1	3	16µM*	-7%	0%	0%	-10%[1.84 µM]
COc1ccccc1-c1cc2nc(C)c(CCC(=O)NCc3ccc(C)cc3)c(C)n2n1	-5	.	.	?	.	.
CC(=O)Nc1ccc(N/C=C/C(=O)c2ccccc2)cc1	-2	?	1%	-30%	2%	-10%
CC1CC2=C(NC(=S)NC2c2cccc(F)c2)/C(=C/c2cccc(F)c2)C1 (stereo not drawn)	-2	?	-4%	28µM*	0%	1%
Cc1cccc(Cn2c(NCCc3ccccc3)nc3c2c(=O)n(C)c(=O)n3C)c1	3	.	.	3%	.	.
CCN(C(=O)C(C)S(=O)(=O)Cc1ccc(F)cc1Cl)c1ccccc1 (stereo not drawn)	-11	.	.	-26%	.	.
COc1cccc(NC(C)c2nc3scc(-c4cccs4)c3c(=O)[nH]2)c1 (stereo not drawn)	6	.	.	13%	.	.
CCOc1ccccc1CNC(=O)c1ccc(NC(=O)N2CCSc3ncccc32)cc1	-4	18µM*	3%	-27%	1%	2%
O=C(O)c1cccc(N/N=C/c2cn(-c3ccccc3)nc2-c2cccs2)c1	-7	?	-3%	45µM*	9%	-7%
CC(=O)N1CCn2c3c(c4cc(C)ccc42)CCCC31 (stereo not drawn)	2	7%	-1%	-12%	0%	-2%
